Reference: PubChem BioAssay (NCATS)
Inconclusive results are not listed. Calls of active or inactive are those of the source. Calls come from the whole dose curve; as a rule, active = well fitted curve in the direction sought with a large enough effect; inconclusive = small, poorly fitted or top-dose-only effect, or another doubt; inactive = no such curve, though single readings can be large; an effect the other way counts as inactive or inconclusive. Residues, ends and D or L forms follow the SMILES beside them. *: point of attachment. Cbz = O=C(OCc1ccccc1)*

Assay: High Content Imaging Cell-Based qHTS for Inhibitors of the mTORC1 Signaling Pathway in MEF (Tsc2-/-, p53-/-) Cells (AID 2666);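 note: percent of cells scored positive for phospho-rpS6 Ser235/236 immunostaining by imaging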
Conditions: series mostly up to 38.3 µM
How it was run: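 Cells were plated, dosed with compound after 24 hrs, and incubated another 24 hrs at 37 degree Celsius. Fixed cells were immunostained for phospho-rpS6 Ser235/236 and counterstained, and the normalized signal was scored as % active cells against rapamycin and DMSO controls.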

Structure (SMILES)	outcome
CC(C)[C@H](NC(=O)OCc1ccccc1)C(=O)N[C@H](C=O)Cc1ccccc1 (Cbz-Val-Phe-aldehyde)	inactive
CCCCOC(=O)NS(=O)(=O)c1sc(CC(C)C)cc1-c1ccc(Cn2c(CC)nc3c(C)cc(C)nc32)cc1	inactive
CN1CCN(c2nc3cc(C(F)(F)F)ccc3n3cccc23)CC1	inactive
C=CCN1CCc2c(cc(O)c(O)c2Br)[C@@H](c2ccccc2)C1	inactive
C[C@](Cc1ccc(O)c(O)c1)(NN)C(=O)O	inactive
COc1ccc(-c2cc3ncc(C)n3c(Nc3ncccc3C(N)=O)n2)cc1OC	inactive
N=C(N)SCCN	inactive
CC1CNCCN1S(=O)(=O)c1cccc2cnccc12 (stereo not given)	inactive
OC1(c2ccc(Cl)cc2)CCN(Cc2c[nH]c3ccccc23)CC1	inactive
O[Si](CCCN1CCCCC1)(c1ccc(F)cc1)C1CCCCC1 (stereo not given)	inactive
N#CC(=C(\N)Sc1ccccc1N)/C(C#N)=C(/N)Sc1ccccc1N	inactive
CCCCCCCCCCCCCCC[C@H](O)[C@H](N)CO	inactive
C=CCN1CCc2c(cc(O)c(O)c2Cl)C(c2ccccc2)C1 (stereo not given)	inactive
C[C@]12C=CC(=O)C=C1CC[C@@H]1C2=CC[C@]2(C)[C@@H](C(=O)CN3CCN(c4cc(N5CCCC5)nc(N5CCCC5)n4)CC3)CC[C@@H]12	inactive
O=C(c1ccc2c(c1)OCCO2)N1CCCCC1	inactive
O=C1Nc2ccc(I)cc2/C1=C/c1cc(Br)c(O)c(Br)c1	inactive
COc1cc(N)c(Cl)cc1C(=O)OCCN1CCCCC1	inactive
N#C/C(=C\c1ccc(O)c(O)c1)C(=O)NCCc1ccccc1	inactive
CCCCCCCCCC(=O)NC(CN1CCOCC1)[C@H](O)c1ccccc1 (stereo not given in full)	inactive
CC(N)=O	inactive
COc1ccccc1N1CCN(CCCCNC(=O)c2ccc3ccccc3c2)CC1	inactive
CSC(N)=NCCC[C@H](N)C(=O)O	inactive

Assay: High Content Imaging Cell-Based qHTS for Inhibitors of the mTORC1 Signaling Pathway in MEF Cells (AID 2667);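 note: Tsc2-/- p53-/- MEFs stably re-expressing wild-type Tsc2 exposed 24 h; plate controls were DMSO wells for no effect and rapamycin control wells for full effect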
Conditions: series mostly up to 38.3 µM; activity change, negative = inhibition: at the top concentration
How it was run: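 Immunofluorescence for rpS6 phosphorylation in MEFs of Tsc2-/-, p53-/- background rescued with WT Tsc2. Compound exposure lasted 24 hrs. Inhibition was scored against rapamycin-treated control wells.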

Structure (SMILES)	activity change, negative = inhibition
COc1cc(C(O)CO)ccc1O (stereo not given)	-100% (inactive)
NC(N)=NC(N)=Nc1cccc(Cl)c1	-100% (inactive)
O=C(O)[C@H]1NCCC[C@H]1C(=O)O	-100% (inactive)
[Li+]	-100% (inactive)
C#CC(N)CCC(=O)O (stereo not given)	-100% (inactive)
CCCCC[C@H](CC(=O)NO)C(=O)N[C@H](C(=O)N1CCC[C@H]1CO)C(C)C	-100% (inactive)
CCCCCC[C@@H]([C@@H](C)O)n1cnc2c(N)ncnc21	-100% (inactive)
NC(C(=O)N[C@@H]1C(=O)N2C(C(=O)O)=C(Cl)CS[C@H]12)c1ccccc1 (stereo not given in full)	-100% (inactive)
CC(=O)[C@H]1CCC2C3CC=C4C[C@@H](OS(=O)(=O)O)CC[C@]4(C)C3CC[C@@]21C (stereo not given in full)	-100% (inactive)
COC(=O)C1=C(C)NC(C)=C([N+](=O)[O-])C1c1ccccc1C(F)(F)F (stereo not given)	-100% (inactive)
CC1CCN(CC[C@H]2CCCN2S(=O)(=O)c2cccc(O)c2)CC1	-100% (inactive)
O=c1[nH]ccc2c(O)cccc12	-100% (inactive)
O=C(O)C1=CC(=C(c2ccc(O)c(C(=O)O)c2)c2ccc(O)c(C(=O)O)c2)C=CC1=O	-100% (inactive)
NC1(C(=O)O)CC1	-100% (inactive)
Cn1cc(C(F)(F)F)nc1-c1ccc(OCC(O)CNCCOc2ccc(O)c(C(N)=O)c2)cc1 (stereo not given)	-100% (inactive)
Cn1c(=O)c2[nH]c(C3CCCC3)nc2n(C)c1=O	-100% (inactive)

Assay: Cytometry Cell-Based qHTS for Inhibitors of the mTORC1 Signaling Pathway in MEF cells (AID 2668);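 note: Tsc2-/- p53-/- mouse embryonic fibroblasts stably re-expressing wild-type Tsc2; percent cells positive for phospho-rpS6 Ser235/236 relative to propidium iodide stain; plate controls were DMSO wells for no effect and 7.5 nM rapamycin control wells for full effect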
Conditions: mTORC1 pathway readout; series mostly up to 38.3 µM; activity change, negative = inhibition: at the top concentration
How it was run: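 MEFs (Tsc2-/-, p53-/- stably expressing WT Tsc2) treated 24 h at 37 degree Celsius, fixed, stained with Alexa-488 anti-phospho-rpS6 Ser235/236 and propidium iodide; Acumen laser scanning. Reported as % positive cells, phospho-S6 normalized to PI.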

Structure (SMILES)	activity change, negative = inhibition
COc1cc(C(O)CO)ccc1O (stereo not given)	2.28% (inactive)
CC(C)[C@H](NC(=O)OCc1ccccc1)C(=O)N[C@H](C=O)Cc1ccccc1 (Cbz-Val-Phe-aldehyde)	6.23% (inactive)
NC(N)=NC(N)=Nc1cccc(Cl)c1	2.59% (inactive)
O=C(O)[C@H]1NCCC[C@H]1C(=O)O	0.197% (inactive)
[Li+]	1.1% (inactive)
C#CC(N)CCC(=O)O (stereo not given)	-4.11% (inactive)
CCCCC[C@H](CC(=O)NO)C(=O)N[C@H](C(=O)N1CCC[C@H]1CO)C(C)C	5.4% (inactive)
CCCCCC[C@@H]([C@@H](C)O)n1cnc2c(N)ncnc21	5.07% (inactive)
NC(C(=O)N[C@@H]1C(=O)N2C(C(=O)O)=C(Cl)CS[C@H]12)c1ccccc1 (stereo not given in full)	0.366% (inactive)
CC(=O)[C@H]1CCC2C3CC=C4C[C@@H](OS(=O)(=O)O)CC[C@]4(C)C3CC[C@@]21C (stereo not given in full)	7.82% (inactive)
COC(=O)C1=C(C)NC(C)=C([N+](=O)[O-])C1c1ccccc1C(F)(F)F (stereo not given)	0.411% (inactive)
CC1CCN(CC[C@H]2CCCN2S(=O)(=O)c2cccc(O)c2)CC1	1.92% (inactive)
C[C@]12C=CC(=O)C=C1CC[C@@H]1C2=CC[C@]2(C)[C@@H](C(=O)CN3CCN(c4cc(N5CCCC5)nc(N5CCCC5)n4)CC3)CC[C@@H]12	-12.9% (inactive)
O=C(c1ccc2c(c1)OCCO2)N1CCCCC1	5.92% (inactive)
O=c1[nH]ccc2c(O)cccc12	4.07% (inactive)
O=C(O)C1=CC(=C(c2ccc(O)c(C(=O)O)c2)c2ccc(O)c(C(=O)O)c2)C=CC1=O	1.99% (inactive)
COc1cc(N)c(Cl)cc1C(=O)OCCN1CCCCC1	5.67% (inactive)
CC(N)=O	-20.5% (inactive)
NC1(C(=O)O)CC1	12.1% (inactive)
CSC(N)=NCCC[C@H](N)C(=O)O	9.1% (inactive)
Cn1cc(C(F)(F)F)nc1-c1ccc(OCC(O)CNCCOc2ccc(O)c(C(N)=O)c2)cc1 (stereo not given)	6.3% (inactive)
Cn1c(=O)c2[nH]c(C3CCCC3)nc2n(C)c1=O	3.69% (inactive)
